The results in this text go back to PubChem BioAssay AID540308 (The Scripps Research Institute Molecular Screening Center, 2011).

Out of some 360,000 compounds screened, about 3,500 (0.97%) were called active. The sample holds actives, similar compounds and a random draw of the others, so the mix is not that of the screen. A number with no mark means an inactive call.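 Rule for the calls: active = activation above a per-plate cutoff, the mean activation of sample wells on that plate plus 3 SD (cut at about 8% in these data); inactive = the rest.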

The assay deals with Melanocortin receptor 4 (Homo sapiens) (UniProt P32245). Description: MC4R agonists recruiting beta-arrestin, primary screen, cell-based, luminescence, agonist arm of biased-ligand search (AID 540308). As to conditions: U2OS MC4R beta-arrestin complementation, at 8.9 µM, active compounds read high, percent of melanotan II response, DMSO zero.
Melanocortin receptor 4 (Homo sapiens), sequence (P32245 whole entry, looked up): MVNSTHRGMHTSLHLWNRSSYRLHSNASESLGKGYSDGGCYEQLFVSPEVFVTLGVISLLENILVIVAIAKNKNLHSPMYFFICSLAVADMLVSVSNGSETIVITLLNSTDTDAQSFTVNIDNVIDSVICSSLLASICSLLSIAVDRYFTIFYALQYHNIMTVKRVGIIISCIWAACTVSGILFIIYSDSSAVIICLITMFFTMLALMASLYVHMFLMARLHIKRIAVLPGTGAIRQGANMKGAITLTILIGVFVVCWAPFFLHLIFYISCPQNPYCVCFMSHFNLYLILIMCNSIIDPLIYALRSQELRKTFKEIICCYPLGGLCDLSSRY
Consider `CCNC(=O)C1CCCN(C(=O)c2ccc(OC)cc2OC)CC1` (stereo not drawn), for which the activation was 0.47%.
Consider `COc1ccccc1CNc1nc(Nc2ccccc2Cl)c2sccc2n1`, for which the activation was 0.15%.
As for `COc1c(Cl)cc(C(=O)Nc2ccc(Cl)cn2)cc1Cl`, the activation was 10.6% (active).
Under `O=C(Nc1cccc2cccnc12)c1ccc2sc([C@H]3C[C@H](O)[C@@H](CO)O3)nc2c1` stands 0.55%.
For `COc1ccc(-c2cc(NC=O)c3ncc(-c4ccccc4)n3c2)cc1OC`, the activation is 21.5% (active).
Turning to `Cc1ccc(Cc2cnc(N)s2)o1`, the activation is 0.06%.
`Cc1ccc(-c2csc(SCC(=O)Nc3cc(C)on3)n2)cc1`: the activation is 12.5% (active).
Take `CC(C)NC(=O)C1(C)CCCCN1Cc1cccc(C(F)(F)F)c1` (stereo not drawn): the activation was 1.6%.
For the compound `CCN(CC)c1ccc(C(=O)N/N=C/c2ccc(N3CCOCC3)cc2)cc1`, the activation is 26.7% (active).
In the case of `COc1cccc(CNC(=O)c2nnn(CC(=O)Nc3cc(Cl)ccc3C)c2N)c1` it was 11.7% (active); in that of `Cc1ccccc1CN1CCC(C(=O)Nc2ccc(Oc3cccnc3)cc2)CC1`, -3.23%.
As for `CCN(C(=O)COC(=O)c1ccc(COc2ccc3c(C)cc(=O)oc3c2)cc1)C1CCS(=O)(=O)C1` (stereo not drawn), the activation is -3.78%.
Take `CC1(C(=O)NS(=O)(=O)c2cccc(OC(F)F)c2)CCN1C(=O)C1CC1` (stereo not drawn): the activation is -1.02%.
With `Cc1ccc(CN2C(=O)CCC2C(=O)NCCCN2CCCCC2C)cc1` (stereo not drawn), the activation is -0.33%.
On to `S=C(NCCCc1cnc[nH]1)NCCCN(Cc1ccc(Cl)c(Cl)c1)c1ccc(Br)cn1`, for which the activation is 17.5% (active).
On to `CC(=O)Nc1ccc(-c2cn3cccnc3n2)cc1`, for which the activation was -2.81%.
`CSc1ccc(CNC(=O)C2(C)CCCN2C)cc1` (stereo not drawn): the activation was 1.3%.
Under `COC(=O)Cn1nc(-c2ccccc2)c2cc(Cl)ccc21` stands -2.4%; under `Cc1cc(Br)ccc1NC(=O)CCCOc1cc(=O)n(C)c2ccccc12`, -1.42%; under `COc1cc(/C=C/C(=O)OCC(=O)c2ccccc2)cc(OC)c1OC`, -2.53%.
Take `CCCCCC(O)c1cccc(OCc2ccc3ccccc3n2)c1` (stereo not drawn): the activation was 8.01%.
Under `Cc1nc2c(OCc3ccc(Cl)cc3)cccn2c1N(C)Cc1cccs1` stands -2.75%; under `Cn1c(NCc2cccnc2)nc2cc(-c3ccc(F)cc3)sc2c1=O`, 1.42%; under `Cc1cc(=O)n2nc(N3CCCC(C(=O)NCc4ccc(Cl)cc4)C3)sc2n1` (stereo not drawn), -1.57%.
With `Cc1cccnc1CC(C)NC(=O)c1cc(COc2cncc(Cl)c2)on1` (stereo not drawn), the activation was 0.62%.
Consider `CCN(CC)c1ccc(/C=N/NC(=O)CNC(=O)c2cccs2)cc1`, for which the activation was -1.48%.
Consider `COc1cc(NC(=O)c2cc(-c3ccc(F)cc3OC(C)C)n[nH]2)cc(OC)c1OC`, for which the activation is 3.09%.
On to `Oc1c(Cl)cc(Cl)c(Cl)c1Cc1c(O)c(Cl)cc(Cl)c1Cl`, for which the activation was 9.22% (active).
In the case of `CC(=O)Nc1cccc(-c2cc(NC(C)=O)c3ncc(-c4ccccc4)n3c2)c1`, the activation was 6.05%.
Take `OC[C@H]1O[C@@H](c2nc(-c3nc(-c4ccc(F)cc4)no3)cs2)[C@H](O)[C@@H](O)[C@H]1O`: the activation is -1.58%.
Take `COc1ccc(CNC(=O)c2ccc(-c3cccnc3)c3ccoc23)cc1OC`: the activation was 1.26%.
In the case of `Cc1ccccc1C(=O)N1CCN(c2ccc(NC(=O)c3cccs3)cc2)CC1` it was -4.77%; in that of `COCCN(CCOC)S(=O)(=O)c1ccc(C(=O)Nc2nc3c(s2)CCc2ccccc2-3)cc1`, 15.6% (active); in that of `COc1ccc(Nc2ncnc3ccc(Br)cc23)c(OC)c1`, 0.1%.
In the case of `C/C(=N\NC(=O)CSc1nc2ccccc2c(=O)n1-c1ccccc1C)c1cccs1` it was -1.88%; in that of `C[C@H](NC(=O)[C@@H]1Cc2ccccc2CN1C(=O)OC(C)(C)C)C(=O)NC1CCCC1`, -3.11%.
On to `COc1cccc(CNc2nc(NCc3cccs3)nc3ccsc23)c1`, for which the activation was -1.2%.
With `COC(=O)c1sccc1NC(=O)c1ccc(Cl)cc1`, the activation was 3.1%.
For the compound `Cc1noc(C)c1C(=O)N1CCC1(C)C(=O)NS(=O)(=O)c1ccc(C#N)cc1` (stereo not drawn), the activation was -1.23%.
As to `CCc1nc2ccc(C(=O)N3CCC(O)(Cc4ccccc4)CC3)cn2c1N(C)C(=O)Cc1ccccc1`, the activation is -0.81%.
With `CC(C)c1cccc(-c2csc(C(O)c3ccccc3)n2)c1` (stereo not drawn), the activation is 5.31%.
For the compound `Cc1ccc(-c2cnc(C(O)c3cc(Cl)cc(Cl)c3)[nH]2)cc1` (stereo not drawn), the activation is 9.5% (active).
`CC(C)Oc1cc(F)ccc1-c1cc(C(=O)Nc2cccc(Cl)c2)[nH]n1`: the activation was 0.52%.
Under `CCN(CC)c1ncnc2c1ncn2[C@H]1CN(Cc2cccs2)C[C@@H](CO)O1` stands 0.8%; under `COc1cccc(NC(=S)NC(=O)c2c(Cl)c(C)nn2C)c1`, 16.6% (active).
As to `OC(c1ccccc1)c1nc(-c2cnc3ccccc3c2)cs1` (stereo not drawn), the activation is -1.73%.
For `COCCN(CC(=O)Nc1ccccc1C)S(=O)(=O)c1ccc(S(=O)(=O)N2CCCC2)cc1`, the activation is -3.53%.
As to `CCN(CC(=O)Nc1ccccc1C(=O)NC1CC1)Cc1cccs1`, the activation was -0.58%.
In the case of `CCOc1ccc(NC(=O)COc2ccc(C(=O)N3CCC(C(N)=O)CC3)cc2OC)cc1`, the activation is -1.74%.
Turning to `O=C(COC(=O)CNC(=O)c1ccco1)Nc1ccc(F)cc1`, the activation is -0.58%.
Consider `CCOC(=O)c1c(NC(=O)C2CCN(S(=O)(=O)c3ccc(Cl)cc3)CC2)sc2c1CCCC2`, for which the activation is 2.72%.
`Cc1ccc(C(=O)Nc2ccc(NC(=O)c3cccs3)cc2)c(C)c1`: the activation was 13.3% (active).
Take `Cc1cccc(NC(=S)Nc2ccc(Cl)c(Cl)c2)c1`: the activation was 8.62% (active).
As for `CSc1ccc(CN2CCC2(C)C(=O)NCc2ccccc2Br)cc1` (stereo not drawn), the activation is 0.53%.
With `O=C(CCc1ccccc1Cl)Nc1ccc(S(=O)(=O)Nc2nccs2)cc1`, the activation is -1.67%.
On to `COc1ccc(C(=O)n2nc(C)c(Br)c2C)cc1OC`, for which the activation was 1.71%.
As to `CNc1cnc(-c2cc(OC)c(OC)c(OC)c2)cn1`, the activation is 0.24%.
Take `O=C(COC(=O)c1ccccc1Cl)NC1CCCCCCC1`: the activation is -2.78%.
As to `Cc1cccc(/C(N)=N/OC(=O)c2ccccc2Cl)c1`, the activation was -0.56%.
Turning to `COc1cccc(/C=C2\SC(=S)N(CCCC(=O)N3CCOCC3)C2=O)c1`, the activation is -0.8%.
As to `COc1cccc(C(NC(C)=O)c2nc(-c3ccccc3OC)cs2)c1` (stereo not drawn), the activation was -0.26%.
For the compound `CC1CCN(C(=S)c2ccc(-c3ccc(Cl)cc3Cl)o2)CC1`, the activation was 2.82%.
In the case of `Cc1cc(/C=C(/C#N)C(=O)Nc2ccc(Cl)cc2)c(C)n1-c1cccnc1`, the activation was 11.4% (active).
Under `CS(=O)(=O)N1CCCCC1c1cc(C(=O)NCc2ccccc2)no1` (stereo not drawn) stands 0.31%; under `c1cc(-c2ccc3[nH]ccc3c2)n2ccnc2c1`, -0.92%.
In the case of `COc1ccc(NC(=O)C2(C)Cc3c(-c4cccc(NC(C)=O)c4)ccnc3O2)cc1` (stereo not drawn) it was -0.48%; in that of `COc1ccccc1C(=O)COC(=O)COc1ccc(C#N)cc1`, -0.25%.
Turning to `COCCNC(=O)C1(C)CCCN(Cc2cccc(F)c2)C1` (stereo not drawn), the activation was -0.59%.
Under `O=C(CCCCCN1C(=O)c2cccc3cccc(c23)C1=O)NCc1ccco1` stands 19.2% (active).
For `CC(=O)OC[C@@H]1CN(Cc2ccccc2)C[C@H](n2cnc3c(NCc4ccco4)ncnc32)O1`, the activation is -2.47%.
Under `CC1(C(=O)NS(=O)(=O)c2ccccc2)CCN1C(=O)c1ccccc1` (stereo not drawn) stands -1.65%; under `Cc1nc(C(F)(F)F)ccc1C(=O)N1CCC1(C)C(=O)NS(=O)(=O)c1ccccc1Cl` (stereo not drawn), -1.94%; under `CCCNC(=O)C1(C)CCCN(Cc2c(C)nn(-c3ccccc3)c2C)C1` (stereo not drawn), 0.24%.
Turning to `COc1cccc(C(O)c2ncc(-c3ccc4ccccc4c3)[nH]2)c1` (stereo not drawn), the activation is -2.03%.
Turning to `COc1ccc(OCC(=O)NNC(=O)C2CCC2)cc1`, the activation was -1.99%.
On to `COC(=O)c1nc2n(n1)C(c1ccc([N+](=O)[O-])cc1)C(C(=O)Nc1ccc(Cl)cc1)=C(C)N2` (stereo not drawn), for which the activation was 9.62% (active).
As for `O=C(NCCNc1ccc([N+](=O)[O-])cc1Cl)c1ccccc1F`, the activation is -1.37%.
In the case of `COC(=O)c1ccc(OCC(=O)NC(C)(C)C)cc1`, the activation is -0.44%.
`O=C(NC(c1ccc(Cl)cc1)c1cnccn1)C1CCN(Cc2ccc(Cl)cc2)CC1` (stereo not drawn): the activation is -0.34%.
`CN(C)c1cccc(NC(=O)c2ccc(-c3ccc(F)c(F)c3)c3ccoc23)c1`: the activation is 0.91%.
For `Cc1ccccc1S(=O)(=O)NC(=O)C1(C)CCN1C(=O)C1(c2ccc(Cl)cc2)CC1` (stereo not drawn), the activation was 0.06%.
Take `CCCOc1ccc(C(=O)C(CCC(CNCC)C(=O)c2ccc(OCCC)cc2)CNCC)cc1` (stereo not drawn): the activation was 24.6% (active).
For `COc1ccc(S(=O)(=O)N/N=C\c2ccc(OC)c(COc3ccc(C)cc3[N+](=O)[O-])c2)cc1`, the activation was 12.8% (active).
As for `Cc1csc(NC(=O)c2ccc(-c3ccc(Cl)cc3Cl)o2)n1`, the activation is 12.6% (active).
As to `COc1ccccc1CNC(=O)c1cc(-c2cc(Cl)ccc2C)n[nH]1`, the activation was -0.81%.
As for `CCCCc1ccc(S(=O)(=O)NC(=O)C2(C)CCN2C(=O)c2c(C)noc2C)cc1` (stereo not drawn), the activation was -2.14%.
As for `COCOc1cccc(CN2CCC(C)(Oc3ccc(SC)cc3)C2)c1` (stereo not drawn), the activation is 0.12%.
As for `O=C(N[C@@H](Cc1ccccc1)C(=O)OCc1ccccc1)c1nc[nH]c1C(=O)N[C@@H](Cc1ccccc1)C(=O)OCc1ccccc1`, the activation was 0.69%.
